Hits are enriched below; roughly 10% of the tested compounds scored in any of these assays.
CtBP-E1A blk = inhibitors of CtBP/E1A interaction. AlphaScreen GST-E1A/His-CtBP binding, 1536-well; hits give low values. 340,000 tested, 0.49% active. activity change, % (no concentration beside the values); in the data active = activity change below about -65%; inconclusive = mostly about -30% to -63%; note: % is set by controls: 0 for no effect and ±100 for the full control effect
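Homogeneous bead-based format: GST-tagged E1A captured on glutathione donor beads, His-tagged CtBP on nickel acceptor beads; compounds precede bead addition by 2 h at 37 °C.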
BAZ2B block = inhibitors of human BAZ2B bromodomain. Potency, µM (highest dose often 114 µM), without a hit: top-dose activity change, negative = inhibition, actives largely listed as inhibitors. Q9UIF8. AID 504333. AlphaScreen BAZ2B-H3K14Ac peptide displacement. 360,000 tested, 4.4% active; note: potency is the fitted concentration of half-maximal effect; % is set by controls: 0 for no effect and ±100 for the full control effect; nearly all actives have a fitted effect of over 60% in size
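AlphaScreen displacement: compounds (up to 110uM) incubated 30 min at room temperature with a preformed 50 nM BAZ2B/50 nM biotinylated H3K14Ac peptide complex in PBS pH 7.4 with Tween-20. Donor and acceptor beads at 10 ug/mL final added, 20 min light-protected before reading.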
G9a block = inhibitors of human histone lysine methyltransferase G9a | Potency, µM (doses to about 102 µM), without a hit: at the top dose activity, negative = inhibition, actives largely listed as inhibitors | Q96KQ7 | 350,000 tested, 8.8% active | G9a H3K9 monomethylation, AlphaScreen, 2 h; note: potency is the fitted concentration of half-maximal effect; % is set by controls: 0 for no effect and ±100 for the full control effect; nearly all actives have a fitted effect of over 75% in size
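Methyltransferase reactions run at room temperature for 2 h (20 nM enzyme, 500 nM biotin-H3K9 peptide, 20 uM SAM) after a 15 min compound preincubation; product detected by AlphaScreen beads and anti-H3K9me1 antibody.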
Six1-Eya2 inh = blocks human Six1 binding to Eya2 | 360,000 tested, 0.56% active | Q15475+O00167 | activity change, % (concentration not given with the values) | AlphaScreen GST-Six1/His-Eya2 binding, biochemical; hits give low values; in the data active = activity change below about -65%; inconclusive = mostly about -30% to -63%; note: % is set by controls: 0 for no effect and ±100 for the full control effect
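AlphaScreen with GST-Six1 and His-Eya2 (5X mix: 250 nM and 500 nM), glutathione donor and nickel acceptor beads; buffer 50 mM Tris pH 8.0, 300 mM NaCl, 1 mM TCEP; 1 h at 37 C in the dark.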
HP1b binding inh = blocks HP1-beta chromodomain binding to methylated histone tails. P83916. AlphaScreen HP1-beta / biotin-H3K9me3 peptide binding. Potency, µM (top dose mostly 114 µM), for the others: at the highest dose activity change, negative = inhibition, hits mostly inhibitors. 390,000 tested, 0.56% active. AID 540317; note: potency is the fitted concentration of half-maximal effect; nearly all actives have a fitted effect of over 70% in size
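HP1-beta protein (50 nM final) preincubated 30 min at room temperature with biotinylated H3(1-18)K9me3 peptide (50 nM) in PBS pH 7.4, 0.01% Tween-20, then compound added for 30 min. AlphaScreen streptavidin donor/nickel chelate acceptor beads (10 ug/mL final), 30 min dark, luminescence read.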
JMJD2A Tudor inh = inhibitors of human JMJD2A Tudor domain. Potency, µM (titrated, usually from 114 µM), for the others: at the top dose activity change, negative = inhibition, usual class: inhibitors. AlphaScreen JMJD2A-Tudor / H3K4me3 peptide binding. O75164. 390,000 tested, 4.4% active; note: potency is the fitted concentration of half-maximal effect; % is set by controls: 0 for no effect and ±100 for the full control effect; nearly all actives have a fitted effect of over 50% in size
Target sequence (O75164 whole entry, looked up, the tested form may be a part): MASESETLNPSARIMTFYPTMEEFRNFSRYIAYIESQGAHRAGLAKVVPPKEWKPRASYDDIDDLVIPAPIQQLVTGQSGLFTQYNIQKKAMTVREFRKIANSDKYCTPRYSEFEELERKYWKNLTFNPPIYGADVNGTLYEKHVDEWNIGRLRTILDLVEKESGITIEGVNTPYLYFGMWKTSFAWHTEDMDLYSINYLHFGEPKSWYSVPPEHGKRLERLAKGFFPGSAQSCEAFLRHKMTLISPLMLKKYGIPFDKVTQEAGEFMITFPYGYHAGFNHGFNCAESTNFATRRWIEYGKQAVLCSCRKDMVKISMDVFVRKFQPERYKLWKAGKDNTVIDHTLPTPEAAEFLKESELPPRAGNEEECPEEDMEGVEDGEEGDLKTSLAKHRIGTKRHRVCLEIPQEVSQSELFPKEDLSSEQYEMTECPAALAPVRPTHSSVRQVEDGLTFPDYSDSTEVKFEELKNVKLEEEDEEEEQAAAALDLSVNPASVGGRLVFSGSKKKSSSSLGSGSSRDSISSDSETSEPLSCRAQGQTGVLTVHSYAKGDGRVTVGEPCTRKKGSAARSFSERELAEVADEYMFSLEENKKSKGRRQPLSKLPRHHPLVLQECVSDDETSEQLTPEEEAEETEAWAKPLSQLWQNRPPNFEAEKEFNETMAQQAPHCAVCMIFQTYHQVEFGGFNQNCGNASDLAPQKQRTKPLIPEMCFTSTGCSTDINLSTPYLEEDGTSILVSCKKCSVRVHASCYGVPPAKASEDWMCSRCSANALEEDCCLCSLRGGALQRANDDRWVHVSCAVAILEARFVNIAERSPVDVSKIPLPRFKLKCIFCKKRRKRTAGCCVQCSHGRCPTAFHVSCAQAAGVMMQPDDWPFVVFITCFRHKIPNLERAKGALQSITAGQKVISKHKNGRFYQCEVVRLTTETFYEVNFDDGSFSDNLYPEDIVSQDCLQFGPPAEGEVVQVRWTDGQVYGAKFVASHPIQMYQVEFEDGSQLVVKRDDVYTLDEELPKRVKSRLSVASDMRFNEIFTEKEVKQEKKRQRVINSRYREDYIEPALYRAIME
* hit, by the source's call; ? = inconclusive; . = no result given; [ ] = dose if it differs, or a comment. Unless noted, calls come from the whole dose curve; as a rule, active = well fitted inhibition curve with a large enough effect; inconclusive = small, poorly fitted or top-dose-only effect; inactive = no such curve, though single readings can be large or run the other way.

SMILES	CtBP-E1A blk	BAZ2B block	G9a block	Six1-Eya2 inh	HP1b binding inh	JMJD2A Tudor inh
CCN1C(=O)/C(=C/c2nc3ccccc3c(=O)[nH]2)c2ccccc21	-8	-29%	-2%[59 µM]	-6	13%	-8%
O=C(C1CCN(Cc2ccc(F)cc2)CC1)N1CCN(C/C=C/c2ccccc2)CC1	12	50µM*	50µM*	9	?	20µM*
O=C(NCc1ccccc1)c1nn(-c2ccccc2)nc1CO	.	-23%	20%[59 µM]	.	63%	-14%
O=C(O)c1ccc(NC(=O)c2cccc(C(=O)Nc3ccc(C(=O)O)cc3)n2)cc1	.	-34%	22µM*	-26	58%	?
O=C(CSc1nccc(=O)[nH]1)c1ccccc1Br	-68*	-18%	7.9µM*	-70*	1%	-1%
CC(C)C(=O)N/N=C/c1ccc(OCc2ccccc2)cc1	7	3%	-5%	3	14%	-13%[57.1 µM]
O=C(Nc1cccc(-c2cn3c(n2)SCC3)c1)c1ccc2c(c1)OCO2	-6	?	45µM*	?	-31%	?
COCCN(C(=O)C1CCC1)c1nnc(-c2cccnc2)s1	2	-20%	1%[59 µM]	0	55%	-6%
COc1ccc(NC(C)C(=O)N/N=C/c2c(O)ccc3ccccc23)cc1 (stereo not given)	-10	0%	45µM*	-16	50%	-13%
O=C(Nc1ccccc1)c1sccc1Oc1ccc([N+](=O)[O-])cc1F	?	25µM*	28µM*	?	-9%	?
O=C(N/N=C/c1c(O)ccc2ccccc12)Nc1ccccc1	.	.	.	-2	41%	-30%
CCc1ccc(CNC(=O)C2CCCN(c3nnc(C)c4c(C)n(-c5ccc(OC)cc5)nc34)C2)cc1 (stereo not given)	.	-28%	10µM*	.	-14%	?
COc1ccc(C(=O)N2CCN(C3CCCCC3)CC2)cc1OC	-6	50µM*	10µM*	2	?	28µM*
CCCCn1c(C)cc2c(c1=O)C1O[C@](CCCC)(Cc3cc(C#N)ccc31)O2	.	-2%[22.9 µM]	.	.	.	.
CCc1nnc(NS(=O)(=O)c2ccc(NC(=O)/C=C/c3ccc(OC)cc3OC)cc2)s1	?	56µM*	15%[59 µM]	?	-3%	?
O=C(CC1C(=O)N(c2ccc(F)cc2)C(=O)N1Cc1cccnc1)Nc1ccc(F)cc1 (stereo not given)	.	-6%	-30%[59 µM]	.	31%	-5%
COC(=O)Nc1ccc(S(=O)(=O)N2CCCCC2)cc1	1	-5%	14%	3	20%	8%
COc1ccc(-c2onc(C)c2C)cc1S(=O)(=O)NCCc1ccco1	-6	50µM*	?	-7	-19%	?
Cc1cccc(OC(C)C(=O)Nc2ccc(N3CCCCC3)cc2)c1 (stereo not given)	-20	?	22µM*	-27	-22%	?
Cc1ccc(CCNC(=O)CCCn2nc(C)c3c(C)n(-c4ccccc4)nc3c2=O)cc1	.	-1%	4%[59 µM]	.	30%	-16%
CNC(=O)CN(C1CCCCC1)S(=O)(=O)c1ccc(OC)c(Cl)c1	9	4%	50µM*	8	9%	-6%
COC(=O)C1CCN(C2=C(NS(=O)(=O)c3ccc(Cl)cc3)C(=O)c3ccccc3C2=O)CC1	-79*	11µM*	-175%[59 µM]	-67*	?	?
O=C1C2CC=C(Cl)CC2C(=O)N1CC1OCCc2ccccc21 (stereo not given)	4	-10%	?	4	35%	-4%
Cc1cc(C)cc(N2CCn3c2nc2c3c(=O)n(Cc3ccc(Cl)cc3)c(=O)n2C)c1	.	-2%	-22%[59 µM]	.	26%	-13%
COc1cc(C(=O)OCC(=O)c2cc(C)n(CC3CCCO3)c2C)cc(OC)c1C (stereo not given)	-9	50µM*	?	-18	-13%	45µM*
SMILES	CtBP-E1A blk	BAZ2B block	G9a block	Six1-Eya2 inh	HP1b binding inh	JMJD2A Tudor inh
Cc1ccc(Cc2nc3ccccc3nc2SCC(=O)NCc2ccc(F)cc2)cc1	.	6%	5%[59 µM]	.	22%[57 µM]	-3%
CCS(=O)c1scc(-c2ccc(Cl)cc2)c1C#N (stereo not given)	.	2%	50µM*	2	27%	-3%
CCN(c1ccccc1)S(=O)(=O)c1ccc(NC(=O)c2nc(SC)ncc2Cl)cc1	.	-14%	-1%[59 µM]	.	29%	-15%
COc1ccc(C(=O)c2ccc(OC)c3cccc(O)c23)cc1OC	-3	?	56µM*	-15	6%	?
Cc1ccc(NC(=S)Nc2ccc3[nH]c(=O)[nH]c3c2)cc1	-3	-21%	50µM*	-2	-15%	-7%[11.4 µM]
CCOC(=O)N/N=C/c1cc(C)n(-c2ccccc2)c1C	.	-29%	?	-1	5%	-31%
C=CCn1c(SCC(=O)O)nnc1-c1ccc(C(C)(C)C)cc1	-1	-2%	32µM*	0	54%	0%
CC(C)c1ccc2oc(-c3ccc(Cl)c(NC(=O)Cc4ccccc4)c3)nc2c1	.	-3%	-56%[59 µM]	.	42%	-10%
Cc1ccc(NC(=O)CCSc2nc(-c3ccco3)cc(C(F)(F)F)n2)cc1F	.	3%	17%[59 µM]	.	40%	-3%
CCOC(=O)CN(C(=O)c1snc(C(N)=O)c1N)C(C(=O)NC1CCCCC1)c1ccc(F)cc1 (stereo not given)	-19	79µM*	0%[59 µM]	8	42%	?
O=S(=O)(c1ccc(Cl)cc1)c1nnn2c1nc(NC1CCCCC1)c1sccc12	.	?	-5%[59 µM]	.	5%	-36%
COCCn1nnnc1C(c1ccccc1OC)N1CCN(C(=O)c2ccco2)CC1 (stereo not given)	-8	-26%	50µM*	11	52%	?
O=C(NC(NC(=S)Nc1ccccc1C(=O)O)C(Cl)(Cl)Cl)c1cccc([N+](=O)[O-])c1 (stereo not given)	-17	-6%	?	-10	-31%	79µM*
CCOC(=O)C(C)NC(=O)C1CCN(c2ncnc3c2nc2n3CCCCC2)CC1 (stereo not given)	.	0%	13%[59 µM]	.	24%	-1%
CCCC1=[N+](CC(=O)c2ccccc2)CCn2cccc21	-8	-34%	-14%[59 µM]	-1	22%	-15%
CCc1cc2c(cc3c(=O)n(CCCC(=O)NCc4cccc(Cl)c4)ncn32)s1	.	4%	3%[59 µM]	.	18%	-25%
CC(Sc1ncnc2sc(-c3ccccc3)cc12)C(N)=O (stereo not given)	3	79µM*	.	-2	26%	-21%
COc1cc(C2C(C(=O)N3CCOCC3)=C(C)NC3=C2C(=O)CCC3)ccc1OC(C)=O (stereo not given)	10	-2%	1.6µM*	4	15%	2%
O=C(Oc1cccc(OC(=O)c2ccco2)c1)c1ccco1	.	-32%	86%	-2	45%	5%
CCN1CCN(CC#CCOc2ccccc2OC)CC1	-4	22µM*	-47%[0.501 µM]	1	?	0.79µM*
